According to PubChem BioAssay (EPA / NIEHS):
Calls of active or inactive are those of the source. How the source made its calls: active means hit-call score of the fitted dose curve at least 0.9, where 1 is the maximum; inactive means score below 0.9.

Test: ATG_CMV_CIS: Attagene CIS-FACTORIAL HepG2 Assay for human CMV (Internal Marker) (AID 2282928);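 further: endpoint acts as a background internal control marker rather than a target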
Conditions: HepG2 CMV promoter reporter, transcription factor profiling; actives raise or lower the signal
Procedure: ATG_CIS is a cell-based, multiplexed-readout assay that uses HepG2, a human liver cell line, with measurements taken at 24 hours after chemical dosing in a 24-well plate.ATG_CMV_CIS is one of 52 assay component(s) measured or calculated from the ATG_CIS assay. It is designed to make measurements of mRNA induction, a form of inducible reporter, as detected with fluorescence intensity signals by Reverse transcription polymerase chain reaction (RT-PCR) and Capillary electrophoresis technology.Data from the assay component ATG_CMV_CIS was analyzed into 1 assay endpoint. This assay endpoint, ATG_CMV_CIS, was analyzed with bidirectional fitting relative to DMSO as the negative control and baseline of activity. Using a type of inducible reporter, measures of mRNA for gain or loss-of-signal activity can be used to understand the background control at the transcription factor-level as they relate to the gene . Furthermore, this assay endpoint can be referred to as a secondary readout, because this assay has produced multiple assay endpoints where this one serves a background control function. To generalize the intended target to other relatable targets, this assay endpoint is annotated to the background measurement intended target family, where the subfamily is internal marker.
Human liver HepG2 cells are transiently transfected with multiple reporter transcription units (MRTUs) in 6-well plates using FuGene 6 reagent (Roche; 3 ml FuGene/1 mg DNA). The MRTU constructs are regulated by a cis-regulating element (promoter). […] A major difference between the CIS and TRANS system is that in CIS activities of endogenous TFs are measured, whereas the TRANS assay evaluates changes in activities of exogenous, chimeric NR-Gal4 proteins. […] At the end of 24 hour incubation, total RNA was isolated using TriZol reagent (Invitrogen). The isolated RNA is then reverse-transcribed using oligo(dT) primer and Mo-MLV reverse transcriptase (Invitrogen) with DNAse I (Ambion) treatment for 30 min. The one-tenth of the produced cDNA was amplified by PCR using Taq DNA polymerase (Invitrogen) and two reporter sequence-specific primers. The PCR products were fluorescently labeled by primer extension with 6-arboxyfluorescein (6-FAM) 5'-labeled reporter sequence-specific primer (2 min at 95 C, 20 s at 68 C and 10 min at 72 C) and these products were digested with 5U of HpaI (New England Biolabs) for 2h at 37 C. The fragments were purified using Qiaquick PCR columns (Qiagen), analyzed on an ABI 3130xL genetic analyzer (Applied Biosystems) with peak positions identified by using a set of X-rhodamine (ROX)-labeled MapMarker1000 molecular weight standards (BioVentures). The raw capillary electrophoresis data was processed using Attagraph software (Attagene).

| SMILES | outcome | AC50 |
| --- | --- | --- |
| N#CCc1ccc(Cl)cc1Cl | inactive | – |
| NC(=O)OCC(COC(N)=O)c1ccccc1 | inactive | – |
| O=C(O)C(c1ccc(Cl)cc1)c1ccc(Cl)cc1 | inactive | – |
| c1c[nH]cn1 | inactive | – |
| CCCCC(CC)COCC1CO1 (stereo not given) | inactive | – |
| c1ccc(-c2ccccn2)nc1 | inactive | – |
| SCCc1cnccn1 | – | 53.9 µM (active) |
| CC(CC=O)c1ccccc1 (stereo not given) | inactive | – |
| COCCCOCCCOC | inactive | – |
| Cc1cccc(N)n1 | inactive | – |
| NCCCN1CCN(CCCN)CC1 | inactive | – |
| CC=CC(F)(F)C(F)(F)C(F)(F)F | inactive | – |
| CCC(C)C=O (stereo not given) | inactive | – |
| CCOC(=O)c1ccccc1C(=C1C=C(Br)C(=O)C(Br)=C1)c1cc(Br)c(O)c(Br)c1 | – | 53.7 µM (active) |
| O=C1CCCCCCCCCCCCCCCO1 | – | 72.9 µM (active) |
| O=C1Nc2ccccc2C1(c1ccc(O)cc1)c1ccc(O)cc1 | – | 136 µM (active) |
| CCO[Si](C)(OCC)OCC | inactive | – |
| COC=O | inactive | – |
| CCOC(=O)Cc1cccc2ccccc12 | inactive | – |
| CCOC(=O)NNc1nncc2ccccc12 | inactive | – |

| SMILES | outcome | AC50 |
| --- | --- | --- |
| Cc1cc(C)c(C(=O)O)c(C)c1 | inactive | – |
| C=C1C2CCC(C2)C1(C)C (stereo not given) | inactive | – |
| C1=CCCC1 | inactive | – |
| O=[N+]([O-])c1ccc(CO)cc1 | inactive | – |
| CCCC(=O)OCc1ccccc1 | inactive | – |
| O=C(c1ccc(O)cc1)c1ccc(O)cc1O | – | 68.7 µM (active) |
| CCCCCC(C)O (stereo not given) | inactive | – |
| CC(C)(Oc1ccc(C2CC2(Cl)Cl)cc1)C(=O)O (stereo not given) | inactive | – |
| COc1ccc(-c2coc3cc(O)ccc3c2=O)cc1 | inactive | – |
| CCN(CC#N)c1cccc(C)c1 | inactive | – |
| Cc1cc(C)c(C)c(C)c1 | inactive | – |
| [Cl][In]([Cl])[Cl] | inactive | – |
| CCCNC(=O)NS(=O)(=O)c1ccc(Cl)cc1 | inactive | – |
| CCc1c(C(=O)O)c(=O)cnn1-c1ccc(Cl)cc1 | inactive | – |
| CC1OC1C1CCC2(C)OC2C1 (stereo not given) | inactive | – |
| Cc1cccc(C(=O)O)c1 | inactive | – |
| CC(=O)C=CC1C(C)=CCC(C)C1(C)C (stereo not given) | inactive | – |
| OC1CCCCCCCCCCC1 | – | 75.4 µM (active) |
| O=c1c2ccccc2oc2ccccc12 | inactive | – |
| O=C(O)CCCC[C@@H]1SC[C@@H]2NC(=O)N[C@@H]21 | inactive | – |
